Compound activity: PubChem, several laboratories
CYP2C9 activ = activators of human CYP2C9; P11712; recombinant CYP2C9, luciferin-H conversion, luminescence; active compounds read high; factor 1 = untreated enzyme, 0 = blocked; activation factor at 5 µM; 96,000 tested, 1.4% active; AID 1024;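 active means activation factor of 2 or more for CYP2C9 at a 5 µM dose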;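 further: 0 = sulfaphenazole-blocked wells and 1 = vehicle-only wells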
CYP2C19 act = cytochrome P450 2C19 (human) activation. 96,000 tested, under 10 active. recombinant CYP2C19, luciferin-H EGE luminescence; active compounds read high; 0 = fully inhibited enzyme, 1 = untreated enzyme. activation factor at 5 µM. P33261;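 active means activation factor of at least 2 at 5 µM in the primary screen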;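 further: 0 = wells with 2.5 mM tranylcypromine and 1 = vehicle-only wells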
Target sequence (P33261 whole entry, looked up): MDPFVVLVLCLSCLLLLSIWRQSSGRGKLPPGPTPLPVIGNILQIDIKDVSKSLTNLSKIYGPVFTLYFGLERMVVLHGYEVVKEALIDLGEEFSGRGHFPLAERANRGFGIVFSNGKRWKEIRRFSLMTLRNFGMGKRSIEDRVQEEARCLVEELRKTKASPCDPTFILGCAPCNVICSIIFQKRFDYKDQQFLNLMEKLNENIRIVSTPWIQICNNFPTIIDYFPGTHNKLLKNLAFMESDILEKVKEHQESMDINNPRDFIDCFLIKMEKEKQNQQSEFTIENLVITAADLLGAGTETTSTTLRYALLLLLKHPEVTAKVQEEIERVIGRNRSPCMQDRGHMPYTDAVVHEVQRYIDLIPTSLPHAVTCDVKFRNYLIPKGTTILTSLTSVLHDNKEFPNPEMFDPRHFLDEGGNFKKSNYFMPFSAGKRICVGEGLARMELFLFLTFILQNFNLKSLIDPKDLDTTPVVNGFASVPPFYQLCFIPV
CYP2C9 inhib = blocks human cytochrome P450 2C9. P11712. CYP2C9 Supersomes, luciferin-H conversion, luminescence. inhibition, % at 5 µM. 96,000 tested, 20% active. AID 777;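 active means blocking of liver enzyme CYP2C9 beyond about 50% at 5 µM, limit read from the data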
CYP2C19 inhib = human CYP2C19 inhibition; P33261; CYP2C19 Supersomes, luciferin-H EGE luminescence, 30 min; inhibition, % at 5 µM; 96,000 tested, 21% active;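 active means CYP2C19 inhibition above a set limit at 5 µM in the primary screen, cut at about 50% in these data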;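 further: plate controls were negative control wells for no effect and 2.5 mM tranylcypromine positive control for full effect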
Cav32 inh = human Cav3.2 channel inhibition, primary screen; O95180; Cav3.2-expressing cells, Fluo-4 calcium fluorescence FDSS; active compounds read low; B-score at 10 µM; 100,000 tested, 4% active; AID 449739;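 active means single-dose well whose peak fluorescence ratio is a statistical outlier from its plate by either plate-standardised score or position-corrected B-score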
* = called active by the depositor; . = not tested or not shown. Only some compounds are listed: those with a hit (about 27% of all), similar ones and a draw of the others.

SMILES	CYP2C9 activ	CYP2C19 act	CYP2C9 inhib	CYP2C19 inhib	Cav32 inh
c1ccc(-c2nnc(CN3CCN(C(c4ccccc4)c4ccccc4)CC3)o2)cc1	.	.	.	.	-4.56
Oc1c(C(c2ccccc2)N2CCN(Cc3ccccc3)CC2)sc2ncnn12 (stereo unspecified)	0.3	0.2	67.0*	78.0*	0.0146
Cc1cccc(N2CCN(S(C)(=O)=O)CC2)c1C	0.8	0.9	15.8	12.6	0.332
CC1Cc2ccccc2N1C(=O)CSc1ccccc1 (stereo unspecified)	1	0	-3.8	95.9*	-1.21
COC(=O)c1ccc(OCCN2C3=NCCN3c3ccccc32)cc1	1	0.8	-3.4	18.5	0.19
CCOC(=O)C1=C(C)N(C)C(=O)NC1c1c(C)nn(-c2ccc(C)cc2)c1Cl (stereo unspecified)	0.3	0.2	74.2*	83.4*	-1.9
CCOc1ccc(OCC)c(NC(=O)CCn2c(=O)oc3ccccc32)c1	0.5	0.6	49.3	35.9	0.0357
Cc1ccc(S(=O)(=O)N(CC(=O)O)Cc2ccccc2)cc1	0.6	1.1	35.8	-5.2	0.0195
Clc1ccsc1-c1csc(-c2cccnc2)n1	0.9	0.4	6.3	62.0*	0.365
Cn1c(N2CCN(C(=O)C34CC5CC(CC(C5)C3)C4)CC2)nc2ccccc21	0.9	1	6.7	-0.9	.
Cc1ccc(C(=O)/C=C/Nc2ccc([N+](=O)[O-])cc2Br)cc1	0.7	0.8	26.7	20.0	-1.19
CC1CC(C)CN(CCC(=O)Nc2cccc(Cl)c2)C1 (stereo unspecified)	0.8	0.3	17.5	69.2*	0.948
COc1cccc(C(=O)/C=C/Nc2ccc(S(=O)(=O)Nc3cccc(C(C)=O)c3)cc2)c1	0.2	0.7	77.7*	34.1	.
Cc1cc(NC(=O)c2cccc(S(=O)(=O)N3CCOCC3)c2)c2ccccc2n1	1.2	1	-15.4	3.1	0.113
O=C1Nc2cc(Cl)c(Cl)cc2N(O)N1c1cccc(Cl)c1	0.5	1.1	52.1*	-9.8	-0.503
COC(=O)C1CCN(C(=O)C2CCCCC2)CC1	0.8	0.3	22.5	65.9*	-0.0371
Cc1cc(C)c(NC2=CC(=O)CC(C)(C)C2)c(C#N)c1	0.9	1	14.4	4.5	-0.169
Cc1nn2c(=O)nc3sc4c(c3c2[nH]c1=O)CCCC4	.	.	.	.	0.135
CC1(c2nnc(Cc3ccccc3)o2)CC(c2ccncc2)=NO1 (stereo unspecified)	.	.	.	.	0.545
Cc1cc(C)nc(SCNC(=O)c2ccc(Cl)cc2)n1	1.6	0.1	-63.2	90.6*	-0.0367
COc1ccc(-n2c(COc3cccc4ccccc34)nnc2SCC(=O)NCc2ccco2)cc1	0.4	0.7	55.3*	27.8	-2.58
O=c1cc(-c2ccc(O)c(O)c2)oc2cc(O)c(C3OC(CO)C(O)C(O)C3O)c(O)c12 (stereo unspecified)	.	.	.	.	0.833
CCC(C)(C)n1nnnc1C(c1cc2cc(C)cc(C)c2[nH]c1=O)N1CCN(Cc2ccc3c(c2)OCO3)CC1 (stereo unspecified)	0.2	0.7	79.7*	25.9	.
CCCCOC(=O)C(C)c1c(C)[nH]c(=S)[nH]c1=O (stereo unspecified)	0.9	0.9	5.8	7.7	1.1
Cn1cnc2c1c(=O)n(Cc1ccc(F)cc1Cl)c(=O)n2C	1.1	0.8	-5.7	22.4	0.932
SMILES	CYP2C9 activ	CYP2C19 act	CYP2C9 inhib	CYP2C19 inhib	Cav32 inh
CC(C)CCn1nc(C(=O)OC(C)C(=O)NC(N)=O)c2ccccc2c1=O (stereo unspecified)	0.3	0.6	67.1*	37.3	0.263
CCc1cccc(CC)c1NC(=O)CSc1nnc(C(C)C)n1CC	1.1	1	-13.6	1.2	0.84
FC(F)C(F)(F)C(F)(F)C(F)(F)c1cc(-c2ccccc2)n[nH]1	0.2	0.1	76.4*	85.3*	-1.8
Cc1cccc(NC(=O)CN2NS(=O)(=O)c3ccccc3C2=O)c1	0.4	0.7	59.0*	32.8	0.00411
N#CC1=C(N)SC(N)=C(C#N)C1c1cccc(Oc2ccccc2)c1	0.1	0.6	92.3*	42.3	-2.13
COC(=O)C(CCCCNC(=O)OCc1ccccc1)NC(=O)CN (stereo unspecified)	0.6	0.5	43.5	51.1*	0.699
COCCNC(=O)CN(C(=O)Cn1nnc2ccccc21)c1ccc(C)c(F)c1	.	.	.	.	0.932
Cc1ccccc1-c1nc(Cc2ccccc2)no1	0.9	0.8	8.6	17.0	0.0213
CCN(Cc1ccccc1)Cc1c(F)cccc1F	1.1	0.7	-8.0	26.5	-1.57
O=C1c2ccccc2NC(c2ccccn2)N1c1ccccc1F (stereo unspecified)	.	.	.	.	0.506
CCNC(=S)NC1CC2CCC(C1)N2Cc1ccccc1 (stereo unspecified)	0.9	0.5	9.1	51.7*	0.286
CN(CC(CC(=O)Nc1nncs1)c1ccccc1)S(=O)(=O)c1ccc(Br)cc1 (stereo unspecified)	0.4	0.1	56.6*	94.5*	-9.53*
CC1=CCC2C(=O)N(c3ccc(Br)cc3C)C(=O)C2C1 (stereo unspecified)	0.4	0.2	60.4*	77.8*	-1.13
CCC(C)NC(=O)CSc1nc2ccccc2c(=O)n1Cc1ccc(OC)cc1 (stereo unspecified)	0.9	0.1	11.7	85.3*	-0.654
CCCS(=O)(=O)c1cn2cccc(N)c2c1S(=O)(=O)CCC	0.9	0.9	11.2	10.9	0.161
CC(C)CC(=O)NCc1ccc(F)cc1	0.9	0.8	13.2	22.3	0.0873
CC(C)(C)c1ccc(-c2nc(C#N)c(NCc3ccncc3)o2)cc1	0.3	0.8	67.2*	24.8	-1.08
CC1(C)C(c2ccccc2)=[N+]([O-])CN1O	1.1	1	-8.8	-4.0	1.31
COC(=O)C1=C(C)OC(N)=C(C#N)C1c1ccc(OC)c(OC)c1OC (stereo unspecified)	0.5	0.4	54.3*	57.7*	0.863
N#Cc1c(-c2ccccc2)nc2n(c1=O)CCS2	1.1	0.8	-12.1	20.5	-0.028
Clc1ccc(Cc2ccccc2)nn1	0.9	0.9	8.3	13.7	1.12
CN(C)c1nc(N)nc(Cn2ccnc2)n1	1.1	0.5	-5.9	54.0*	0.234
CCNC(=O)COc1ccc2ccccc2c1	0.9	0.9	5.4	13.5	0.658
COc1ccc(C(CC(=O)O)NC(=O)c2ccco2)cc1 (stereo unspecified)	1	0.9	-2.0	9.9	0.15
COC(=O)CCCC1=CC2=C(c3ccccc3)C(=O)C(C)(OC(=O)C3CCCC3)C(=O)C2=CN1C(CO)CO (stereo unspecified)	.	.	.	.	0.864
COc1ccccc1N1CCN(CC(=O)c2c(C)[nH]c3ccccc23)CC1	1.8	0.1	-84.7	86.8*	-0.715
CC(C)(C)n1nnnc1C(c1cccs1)N1CCCc2ccccc21 (stereo unspecified)	0.7	0.6	29.5	36.6	-5.92*
O=C(NCCc1ccccc1)c1ccc(Cl)nc1	.	.	.	.	-0.117
CCCCCn1c(SCCN2CCOCC2)nc2c1c(=O)[nH]c(=O)n2C	0.7	1	34.8	-4.0	0.635
